Data from the supplement of paper PMC10849652.
About 7,900 targets were measured; listed, in parts, are those with a hit and a random draw of the rest. About 0.6% of all pairs of compound and target were hits. Values without a mark were called inactive.

Key:
Experiment in all cases: log2 fold change, soluble protein after heating vs DMSO (PISA); higher = thermal stabilisation; K562 cells, 10 uM, 30 min; active = over 0.2 and 3.5 SD of the protein, either way, in both replicates (recomputed)
saracatinib = compound: CN1CCN(CCOc2cc(OC3CCOCC3)c3c(Nc4c(Cl)ccc5c4OCO5)ncnc3c2)CC1 [saracatinib]
In short: (§1)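 Values are thermal stability changes relative to control samples and are taken from duplicates. They are stated as log2 fold changes. Before quantification by TMTpro 16plex LC-MS/MS with equalised channel sums, K562 cells at 2×10^6 cells/mL were treated with 10 μM compound for 30 min, heated in aliquots for 3 min across 48°C-58°C, pooled, extracted in PBS with 0.5% NP-40 at 4°C, and centrifuged at 21,000xg for 90 min to give the soluble supernatant.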

sotrastaurin = compound: CN1CCN(c2nc(C3=C(c4c[nH]c5ccccc45)C(=O)NC3=O)c3ccccc3n2)CC1 [sotrastaurin]
In short: as §1

alvocidib = compound: CN1CC[C@H](c2c(O)cc(O)c3c(=O)cc(-c4ccccc4Cl)oc23)[C@H](O)C1 [alvocidib]
In short: as §1

Tubastatin A = compound: CN1CCc2c(c3ccccc3n2Cc2ccc(C(=O)NO)cc2)C1 [Tubastatin A]
In short: as §1

[1] = compound: CNC(=O)C1=CC=CC=C1NC2=NC(=NC=C2Cl)NC3=C(C=C(C=C3)N4CCOCC4)OC
In short: as §1

defactinib = compound: CNC(=O)c1ccc(Nc2ncc(C(F)(F)F)c(NCc3nccnc3N(C)S(C)(=O)=O)n2)cc1 [defactinib]
In short: as §1

rucaparib = compound: CNCc1ccc(-c2[nH]c3cc(F)cc4c3c2CCNC4=O)cc1 [rucaparib]
In short: as §1

[2] = compound: CNc1nc(-c2ccc3c(N)n[nH]c3c2)cc(N2C[C@@H](C(=O)NC3CCCCC3)CC[C@H]2C)n1
In short: as §1

encorafenib = compound: COC(=O)N[C@@H](C)CNc1nccc(-c2cn(C(C)C)nc2-c2cc(Cl)cc(NS(C)(=O)=O)c2F)n1 [encorafenib]
In short: as §1

[3] = compound: COC(=O)[C@H](CCSC)NC(=O)C1=C(C=C(C=C1)NC[C@H](CS)N)C2=CC=CC=C2
In short: as §1

[4] = compound: COC1=CC=C(C=C1)CN2C=CC3=C2C=C(C=C3)C(=O)NO
In short: as §1

filanesib = compound: CON(C)C(=O)N1N=C(c2cc(F)ccc2F)S[C@@]1(CCCN)c1ccccc1 [filanesib]
In short: as §1

zotarolimus = compound: CO[C@H]1C[C@@H]2CC[C@@H](C)[C@@](O)(O2)C(=O)C(=O)N2CCCC[C@H]2C(=O)O[C@H]([C@H](C)C[C@@H]2CC[C@H](n3cnnn3)[C@H](OC)C2)CC(=O)[C@H](C)/C=C(\C)[C@@H](O)[C@@H](OC)C(=O)[C@H](C)C[C@H](C)/C=C/C=C/C=C/1C [zotarolimus]
In short: as §1

idasanutlin = compound: COc1cc(C(=O)O)ccc1NC(=O)[C@@H]1N[C@@H](CC(C)(C)C)[C@](C#N)(c2ccc(Cl)cc2F)[C@H]1c1cccc(Cl)c1F [idasanutlin]
In short: as §1

alisertib = compound: COc1cc(Nc2ncc3c(n2)-c2ccc(Cl)cc2C(c2c(F)cccc2OC)=NC3)ccc1C(=O)O [alisertib]
In short: as §1

[5] = compound: COc1cc2nc(-c3cc(F)ccc3O)nc(N[C@@H]3CNC[C@H]3C(C)(C)O)c2cc1OC
In short: as §1

gefitinib = compound: COc1cc2ncnc(Nc3ccc(F)c(Cl)c3)c2cc1OCCCN1CCOCC1 [gefitinib]
In short: as §1

[6] = compound: COc1cccc2cc(-c3nc([C@H]4CC[C@H](C(=O)O)CC4)n4ncnc(N)c34)[nH]c12
In short: as §1

lapatinib = compound: CS(=O)(=O)CCNCc1ccc(-c2ccc3ncnc(Nc4ccc(OCc5cccc(F)c5)c(Cl)c4)c3c2)o1 [lapatinib]
In short: as §1

pictilisib = compound: CS(=O)(=O)N1CCN(Cc2cc3nc(-c4cccc5[nH]ncc45)nc(N4CCOCC4)c3s2)CC1 [pictilisib]
In short: as §1

Sequence of UniProt Q9NV70 (Q9NV70 whole entry, looked up): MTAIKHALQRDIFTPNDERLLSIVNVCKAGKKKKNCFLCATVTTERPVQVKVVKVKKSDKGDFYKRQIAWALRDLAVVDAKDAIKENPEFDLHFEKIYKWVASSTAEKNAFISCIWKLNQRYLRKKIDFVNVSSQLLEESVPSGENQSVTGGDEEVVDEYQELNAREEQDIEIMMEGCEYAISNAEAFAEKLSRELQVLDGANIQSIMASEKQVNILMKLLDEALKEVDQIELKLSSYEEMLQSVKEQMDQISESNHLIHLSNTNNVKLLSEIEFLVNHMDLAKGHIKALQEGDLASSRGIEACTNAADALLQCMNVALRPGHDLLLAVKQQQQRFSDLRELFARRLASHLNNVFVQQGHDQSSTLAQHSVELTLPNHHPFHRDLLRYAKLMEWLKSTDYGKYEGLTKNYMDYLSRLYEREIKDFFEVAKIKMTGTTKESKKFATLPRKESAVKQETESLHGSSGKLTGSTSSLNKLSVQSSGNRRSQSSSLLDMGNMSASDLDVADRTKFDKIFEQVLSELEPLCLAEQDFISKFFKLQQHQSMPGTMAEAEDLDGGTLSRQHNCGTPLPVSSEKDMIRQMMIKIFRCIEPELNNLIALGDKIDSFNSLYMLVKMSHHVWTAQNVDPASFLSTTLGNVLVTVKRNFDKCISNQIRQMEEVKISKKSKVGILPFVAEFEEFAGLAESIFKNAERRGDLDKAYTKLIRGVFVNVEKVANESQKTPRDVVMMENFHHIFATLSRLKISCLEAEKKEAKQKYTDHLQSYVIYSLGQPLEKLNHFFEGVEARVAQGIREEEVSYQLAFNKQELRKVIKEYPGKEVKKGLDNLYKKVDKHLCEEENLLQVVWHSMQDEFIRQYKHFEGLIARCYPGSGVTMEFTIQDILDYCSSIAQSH
Sequence of UniProt Q86UK5 (Q86UK5 whole entry, looked up): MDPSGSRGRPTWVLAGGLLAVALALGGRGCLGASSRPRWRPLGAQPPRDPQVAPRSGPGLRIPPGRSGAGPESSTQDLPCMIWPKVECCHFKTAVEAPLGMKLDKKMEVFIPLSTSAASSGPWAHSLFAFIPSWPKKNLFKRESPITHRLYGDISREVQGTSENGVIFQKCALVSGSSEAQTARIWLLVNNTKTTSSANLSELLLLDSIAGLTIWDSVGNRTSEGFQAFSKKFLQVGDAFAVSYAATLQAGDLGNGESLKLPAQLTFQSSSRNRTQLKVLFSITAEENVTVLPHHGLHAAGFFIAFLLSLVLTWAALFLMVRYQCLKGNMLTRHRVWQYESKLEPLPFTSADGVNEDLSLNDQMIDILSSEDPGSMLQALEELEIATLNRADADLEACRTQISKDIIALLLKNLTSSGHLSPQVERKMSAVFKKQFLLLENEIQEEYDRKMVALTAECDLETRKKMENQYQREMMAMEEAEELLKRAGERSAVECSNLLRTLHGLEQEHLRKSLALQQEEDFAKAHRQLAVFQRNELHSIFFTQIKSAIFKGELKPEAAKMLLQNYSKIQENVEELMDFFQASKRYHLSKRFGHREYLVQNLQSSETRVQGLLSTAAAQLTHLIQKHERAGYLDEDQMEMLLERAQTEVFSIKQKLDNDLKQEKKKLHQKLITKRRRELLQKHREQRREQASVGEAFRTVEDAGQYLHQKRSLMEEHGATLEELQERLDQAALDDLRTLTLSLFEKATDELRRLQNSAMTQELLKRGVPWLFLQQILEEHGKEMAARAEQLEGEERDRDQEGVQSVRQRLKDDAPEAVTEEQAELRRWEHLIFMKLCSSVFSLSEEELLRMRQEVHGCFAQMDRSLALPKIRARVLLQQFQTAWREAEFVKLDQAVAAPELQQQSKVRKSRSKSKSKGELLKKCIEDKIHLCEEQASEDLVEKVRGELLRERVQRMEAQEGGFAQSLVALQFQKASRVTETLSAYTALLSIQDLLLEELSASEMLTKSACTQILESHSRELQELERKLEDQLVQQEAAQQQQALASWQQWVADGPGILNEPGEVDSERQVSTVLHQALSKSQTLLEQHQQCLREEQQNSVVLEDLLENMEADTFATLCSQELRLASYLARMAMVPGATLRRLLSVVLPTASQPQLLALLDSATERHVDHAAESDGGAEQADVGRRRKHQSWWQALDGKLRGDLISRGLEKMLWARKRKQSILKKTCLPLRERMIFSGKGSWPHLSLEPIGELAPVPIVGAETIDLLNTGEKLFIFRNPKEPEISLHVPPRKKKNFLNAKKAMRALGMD
Sequence of UniProt P07711 (P07711 whole entry, looked up): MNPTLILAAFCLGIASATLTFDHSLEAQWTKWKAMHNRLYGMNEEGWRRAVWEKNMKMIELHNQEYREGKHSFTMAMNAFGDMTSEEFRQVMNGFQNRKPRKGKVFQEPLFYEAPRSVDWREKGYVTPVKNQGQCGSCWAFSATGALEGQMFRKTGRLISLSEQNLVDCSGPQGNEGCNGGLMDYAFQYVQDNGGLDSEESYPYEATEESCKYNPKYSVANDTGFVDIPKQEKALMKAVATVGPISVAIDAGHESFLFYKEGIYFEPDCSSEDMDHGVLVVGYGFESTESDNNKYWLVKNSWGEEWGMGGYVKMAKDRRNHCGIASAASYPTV
Sequence of UniProt Q99848 (Q99848 whole entry, looked up): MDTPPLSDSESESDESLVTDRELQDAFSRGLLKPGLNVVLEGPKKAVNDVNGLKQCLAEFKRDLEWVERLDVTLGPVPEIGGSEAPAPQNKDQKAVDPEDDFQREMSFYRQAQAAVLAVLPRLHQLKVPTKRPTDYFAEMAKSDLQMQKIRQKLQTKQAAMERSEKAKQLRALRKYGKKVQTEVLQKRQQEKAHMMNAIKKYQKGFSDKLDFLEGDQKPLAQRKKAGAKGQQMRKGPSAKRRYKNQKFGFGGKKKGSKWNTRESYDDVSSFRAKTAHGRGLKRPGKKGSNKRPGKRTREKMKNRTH
Sequence of UniProt Q8TAG9 (Q8TAG9 whole entry, looked up): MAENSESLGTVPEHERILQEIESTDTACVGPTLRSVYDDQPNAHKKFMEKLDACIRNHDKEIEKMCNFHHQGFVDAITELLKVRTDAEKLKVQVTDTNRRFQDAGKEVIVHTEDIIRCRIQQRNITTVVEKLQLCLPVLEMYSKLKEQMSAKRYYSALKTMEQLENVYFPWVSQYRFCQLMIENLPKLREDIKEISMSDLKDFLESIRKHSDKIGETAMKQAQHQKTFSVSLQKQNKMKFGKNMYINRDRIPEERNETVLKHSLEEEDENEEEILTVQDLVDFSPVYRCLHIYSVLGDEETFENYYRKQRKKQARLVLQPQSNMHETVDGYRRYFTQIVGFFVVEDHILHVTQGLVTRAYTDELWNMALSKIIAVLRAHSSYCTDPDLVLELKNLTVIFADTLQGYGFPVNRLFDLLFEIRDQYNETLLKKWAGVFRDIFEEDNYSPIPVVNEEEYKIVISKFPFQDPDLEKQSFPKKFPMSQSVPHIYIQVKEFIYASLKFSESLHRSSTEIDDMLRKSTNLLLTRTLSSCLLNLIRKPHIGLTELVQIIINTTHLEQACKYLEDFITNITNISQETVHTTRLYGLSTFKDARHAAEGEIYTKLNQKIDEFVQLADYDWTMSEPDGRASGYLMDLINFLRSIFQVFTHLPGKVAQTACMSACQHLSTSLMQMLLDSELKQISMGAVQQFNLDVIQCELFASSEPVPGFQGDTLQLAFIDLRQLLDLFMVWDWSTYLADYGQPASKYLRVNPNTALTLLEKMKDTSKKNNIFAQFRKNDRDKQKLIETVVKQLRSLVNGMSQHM
Sequence of UniProt Q96LJ7 (Q96LJ7 whole entry, looked up): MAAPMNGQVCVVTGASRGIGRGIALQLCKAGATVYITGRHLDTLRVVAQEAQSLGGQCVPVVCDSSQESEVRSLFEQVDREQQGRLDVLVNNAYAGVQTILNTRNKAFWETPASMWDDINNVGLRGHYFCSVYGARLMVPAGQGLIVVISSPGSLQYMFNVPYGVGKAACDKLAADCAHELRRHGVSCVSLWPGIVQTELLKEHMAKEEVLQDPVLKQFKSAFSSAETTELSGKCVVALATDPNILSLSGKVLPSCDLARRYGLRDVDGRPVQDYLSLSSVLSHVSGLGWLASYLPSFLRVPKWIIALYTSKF
Sequence of UniProt Q9NZN4 (Q9NZN4 whole entry, looked up): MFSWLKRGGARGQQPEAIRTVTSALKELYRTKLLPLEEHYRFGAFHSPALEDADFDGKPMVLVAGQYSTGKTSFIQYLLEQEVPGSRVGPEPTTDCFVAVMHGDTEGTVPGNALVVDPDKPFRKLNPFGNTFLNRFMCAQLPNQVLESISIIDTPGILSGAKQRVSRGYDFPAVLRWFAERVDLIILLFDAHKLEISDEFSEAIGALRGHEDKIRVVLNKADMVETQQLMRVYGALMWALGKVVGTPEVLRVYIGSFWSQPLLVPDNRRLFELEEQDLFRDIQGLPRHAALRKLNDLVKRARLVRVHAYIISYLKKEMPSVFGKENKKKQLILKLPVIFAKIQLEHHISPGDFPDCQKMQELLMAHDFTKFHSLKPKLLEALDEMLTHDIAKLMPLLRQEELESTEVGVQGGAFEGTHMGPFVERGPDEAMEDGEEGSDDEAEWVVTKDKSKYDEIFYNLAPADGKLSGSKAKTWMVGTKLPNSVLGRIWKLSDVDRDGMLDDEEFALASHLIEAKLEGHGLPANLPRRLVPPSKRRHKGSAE

Target	log2 fold change (saracatinib)	log2 fold change (sotrastaurin)	log2 fold change (alvocidib)	log2 fold change (Tubastatin A)	log2 fold change [1]	log2 fold change (defactinib)	log2 fold change (rucaparib)	log2 fold change [2]	log2 fold change (encorafenib)	log2 fold change [3]	log2 fold change [4]	log2 fold change (filanesib)	log2 fold change (zotarolimus)	log2 fold change (idasanutlin)	log2 fold change (alisertib)	log2 fold change [5]	log2 fold change (gefitinib)	log2 fold change [6]	log2 fold change (lapatinib)	log2 fold change (pictilisib)
DHRS1 (UniProt Q96LJ7)	-0.074	0.153	-0.018	0.022	0.375	-0.007	0.031	0.392	-0.116	-0.116	0.159	0.061	0.448	0.952 (active)	-0.025	0.115	0.494	-0.113	0.096	0.009
DYRK1A isoform 2 (UniProt Q13627)	-0.046	0.022	-0.135	0.058	-0.264 (active)	0.03	0.036	0.029	0.014	-0.021	-0.061	0.01	0.023	0	-0.03	0.004	0.007	0.036	-0.034	0.017
EBNA1BP2 (UniProt Q99848)	-0.081	-0.138	0.165	0.34	-0.047	0.512	0.23	0.142	0.13	0.086	-0.054	0.686	0.069	0.283	-0.172	-0.095	-0.01	-0.216	0.153	-0.069
EVC2 (UniProt Q86UK5)	-0.151	0.067	0.031	-0.033	-0.035	-0.065	0.065	0.035	0.002	0.073	-0.073	-0.142	-0.039	0.053	-0.066	-0.146	0.09	0.016	-0.224	-0.194
EXOC1 (UniProt Q9NV70)	0.013	-0.249	-0.04	0.038	-0.002	-0.074	0.172	0.066	0.06	-0.081	-0.056	0.01	0.038	-0.084	0.015	0.131	-0.045	-0.129	-0.011	-0.021
EHD2 (UniProt Q9NZN4)	0.016	0.017	-0.017	0.048	-0.031	-0.12	-0.019	-0.053	0.046	-0.061	0.001	-0.013	0.007	-0.025	-0.02	0.092	-0.034	0.055	-0.06	-0.051
EXOC6 (UniProt Q8TAG9)	-0.02	-0.153	-0.151	0.042	0.075	-0.061	0.025	-0.015	0.013	0.009	-0.021	0.017	0.151	-0.058	-0.013	0.119	-0.037	-0.101	-0.052	-0.003
CTSL (UniProt P07711)	0.113	0.05	0.085	0.038	0.024	0.032	0.049	0.018	-0.008	0.02	-0.143	0.316 (active)	-0.041	0.125	-0.099	0.044	0.025	0.086	0.087	0.057
